Results reported in PubChem BioAssay AID1508600 (Functional Genomics Laboratory (NCATS/FGL), 2020).
In all, about 53,000 sequences went through this assay and about 3,700 (7%) were called active.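 The calls were made as follows: active = gene knockdowns whose robust z-score for IL-1 alpha signal is at least 2 or at most -2, so actives lie on both sides; inactive = the rest.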 The sample as a whole holds a higher share of actives than the screen did.

Assay: Components of the Cytosolic LPS Sensing Pathway: Gene Identification via Genome-wide siRNA Screen;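 also: robust z of the log signal after scaling to non-targeting control siRNA wells of the plate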
Details: RAW264.7 macrophages, IL-1a HTRF, actives lie on both sides, screened at 100 nM (by protocol), cells primed 5 h with Pam3CSK4 first
In short: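 Mouse macrophage line RAW264.7 is transfected with siRNA (100 nM final), grown 48h, primed with TLR ligand Pam3CSK4 5 h and given intracellular LipidA 24 h. IL-1a in supernatant is read by HTRF and viability by luminescence.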

Sequence | z-score
CAAAAAUAUCUACAGAGUCTT against Olfr494 | 0.207 (inactive)
GGAACAUAACUCUUGUAUATT against Dhx35 | -1.52 (inactive)
GGCUCAUGAGAAGACACACTT against Zbtb17 | 0.204 (inactive)
GUGGCUGACAAGUUUAUCATT against Cyp2c66 | -0.132 (inactive)
GCAAACUCCAGCUCAACGATT against Galnt4 | -1.19 (inactive)
CCGCCUCUUACCGAAGUUCTT against Mettl4 | 3.04 (active)
GGUCUCAGACACCUGACUCTT against Opa3 | 1.53 (inactive)
GGCAUAUAUACAUGCCUGCTT against Vmn1r215 | 0.833 (inactive)
GGUCUAUCGCUUGCUUUUUTT against Abca2 | 1.67 (inactive)
GGAAAAAUGGAAACCUAAGTT against Nipal3 | 1.16 (inactive)
GGAUCUGUAUUGUAAACAATT against Pcmtd2 | 0.463 (inactive)
GCAGAGGGCAACUCGUAAGTT against Gm6034 | -0.843 (inactive)
GGUUGAUUCCAACGACAUCTT against Tinagl1 | -0.173 (inactive)
GGAAGAUUUGGAAAAUGGATT against Dph3 | -2.19 (active)
CCGUGUCAUUUGGAGAGCUTT against Ndufaf5 | -0.248 (inactive)
GCUUACAUUAAAGGAUAUGTT against Rab5c | 2.17 (active)
GUGAUUGGGAACCUGUUUATT against Paqr6 | -1.35 (inactive)
GGCUAUGGAGUUCACCACATT against Krtap5-5 | -2.66 (active)
CCACUUCUACAUACUUAAUTT against Plau | 0.62 (inactive)
GGGCAAGCCACUCAUGUUGTT against Me2 | -0.997 (inactive)
GCAGGUUGCACCAUGUAGATT against Slc25a42 | 0.701 (inactive)
GCCUUUAAUCAACCCAAGATT against Scd1 | -0.728 (inactive)
GGAUCAUAUAUGAAGCACATT against Mybl1 | -2.16 (active)

Sequence | z-score
CGAACACUAAGCUUUGAUATT against Rab11fip2 | -0.493 (inactive)
GGAAAAAGGAGGGUUUAGCTT against Tm4sf5 | 0.418 (inactive)
GGAACUGCUCAAGAUCAAGTT against Plagl2 | 1.92 (inactive)
GGACUUGGAAGUAAUUUUCTT against C230071H18Rik | 2.06 (active)
GGGACAUCAGAUUAUUCAUTT against Zfp87 | 1.43 (inactive)
GGUGGUUUAACUGGAUAUUTT against Paip2b | -1.95 (inactive)
CGAGCCAUACCUUCAACUGTT against Ncoa2 | -0.815 (inactive)
GCGUGUAGGAAUAAUACCUTT against Psmc6 | -2.66 (active)
CGAGGAUGAGUUCAGUGAGTT against Pdcl3 | -1.19 (inactive)
GGCCAACUCUAUUUUGAAGTT against Lrp2bp | 0.362 (inactive)
GGAGCAACAACUUAAAUGUTT against Slc16a4 | 1.18 (inactive)
GGAACUUCAUCCAAACUGATT against Ap4m1 | -0.12 (inactive)
GGAAGAGGAAAUCACCACATT against Clec11a | -2.16 (active)
GCACUGGAAUGUCAUCUCGTT against Casp3 | 2.9 (active)
CCUGGACACGAUUUCAGAGTT against Rbm6 | 1.18 (inactive)
GCUGCCACUGGACACAUAATT against 4930591A17Rik | -0.0198 (inactive)
CGAUUAGUCUCUCAUUAUUTT against Ipo11 | -1.12 (inactive)
GGGCCCAUUUUCAGAAAUGTT against Tagln3 | 0.0546 (inactive)
GCAGAUUGCUCAGAUUACCTT against Brip1 | 0.407 (inactive)
GGUACUAAAUCAAACAUCCTT against Angpt1 | 0.578 (inactive)
GGAUAUUUGGAGGACAACCTT against C1s1 | 0.0678 (inactive)
CCAGAUCAUCGUGCAGAAUTT against E4f1 | 0.557 (inactive)
GGAAAAAUCAAAAGUGUUGTT against Tamm41 | -1.55 (inactive)

Sequence | z-score
GGAUCUUUCGUGUGGAAAATT against Atf7ip | 0.87 (inactive)
GGCACUCAAUGUCUUCUAUTT against Nbeal1 | 0.516 (inactive)
GGCCAUUUGUUAGGACCUGTT against Prmt6 | 0.205 (inactive)
GGUGACACUCAAGGUGUCATT against Ldlrap1 | 2.23 (active)
GGAUUUGAGGUUUUAGGAATT against Qtrt2 | -0.0174 (inactive)
GGCUGACUUCGUUUUCAUGTT against Derl3 | -2.01 (active)
GGAAAUAGACACCAAGAGCTT against Mau2 | -1.64 (inactive)
GCCGGAACAUCCAGAAUAGTT against Cpeb2 | -0.644 (inactive)
CUACGAGCCACUUCUGAGATT against Krt87 | -0.431 (inactive)
CCAUCCAUAUGAACUAUGATT against Slc30a4 | -1.5 (inactive)
GUACUAGUGGUGACUGCAUTT against Olfr462 | -0.0789 (inactive)
GGUGCUGAUGGGAGAUAGUTT against 1700010H22Rik | -0.851 (inactive)
GGCCUACAGGACAAAGUUUTT against Comt | 0.394 (inactive)
GGAACAGAAACAAGGUUUUTT against Zfand2a | 0.962 (inactive)
CGUGCAUGUGUAAGUCAGGTT against Hpvc2 | 0.68 (inactive)
GGCAGCUUUCCUAUUGAAUTT against Tex19.1 | 0.233 (inactive)
GCGUAUAGUUUCGAGAAAUTT against Mettl8 | 0.46 (inactive)
CGUAGCUAAUCCGUAAAAGTT against 1700120K04Rik | -1.93 (inactive)
GGAAUGAUGAAGAGUGUCCTT against Btla | -0.0564 (inactive)
GCCAGUGUCCCUAAUAAGGTT against Ager | 0.2 (inactive)
GGACAGAGCCUAGAAAACUTT against Mpdu1 | -1.15 (inactive)
GGUGUUCCUAUAAAAGUAUTT against Tfb2m | 0.597 (inactive)
CGUUCAUGUUGUAAGUAUCTT against Olfr1196 | 0.461 (inactive)
